According to PubChem BioAssay (Tox21):
Inconclusive results are not listed. Entries that show only a call come without a potency. Activity calls are given as the source filed them. The call rests on the fitted dose curve; in most records, active means well fitted cell-killing curve with a large enough effect in the repeat runs; inconclusive means weak or mixed curves, or effect the other way; inactive means flat fitted curve, though single readings scatter.

Assay: cAMP Responsive Elements (CRE) small molecule antagonists, cell-based qHTS assay: qHTS cell viability counter screen (AID 2060913); further: nearly all actives have a fitted effect of over 40% in size
Conditions: CRE-bla HEK293T viability, CellTiter-Glo luminescence, 5 h; series mostly up to 92.4 µM
How it was run: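 CRE-bla HEK293T cells (2,000/well, 18 h) given compound plus NKH477 0.25 uM final for 3 h at 37C; viability counter-screen by CellTiter-Glo luminescence in same wells after 30 min.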
Potency means the concentration at half of the fitted maximal effect.

| SMILES | Potency | viability change, negative = cytotoxic |
| --- | --- | --- |
| O=c1c(-c2ccc(O)cc2)coc2cc(O)ccc12 | inactive |  |
| O=[N+]([O-])c1ccc(O)c2ncccc12 | inactive |  |
| Cc1cccc(Cl)c1 | inactive |  |
| On1nnc2ccccc21 | inactive |  |
| CC1COC(=O)O1 (stereo not given) | inactive |  |
| N=C(N)N1CCc2ccccc2C1 |  | -0.283% [at 8.39 µM] (inactive) |
| CC[N+](CC)(CC)CCOc1ccc(/C=C/c2ccccc2)cc1 | inactive |  |
| CCCCN1C[C@H](O)[C@@H](O)[C@H](O)[C@H]1CO | inactive |  |
| CCCCCCCCCCCC(=O)NCCCN(C)C | 61.1 µM (active) |  |
| CC(C)(C)NC[C@H](O)COc1nsnc1N1CCOCC1 | inactive |  |
| CC(=O)Nc1ccn(C2COC(COC(=O)c3ccccc3)O2)c(=O)n1 (stereo not given) | inactive |  |
| NNc1nc(-c2ccc([N+](=O)[O-])cc2)cs1 | inactive |  |
| O=c1[nH]c2ccccc2n1CCCN1CCN(C(c2ccccc2)c2ccccc2)CC1 | inactive |  |
| CCN(Cc1cccc(S(=O)(=O)O)c1)c1ccc(C(=C2C=CC(=[N+](CC)Cc3cccc(S(=O)(=O)[O-])c3)C=C2)c2ccccc2)cc1 | inactive |  |
| COc1cccc2c1C(=O)c1c(O)c3c(c(O)c1C2=O)C[C@@](O)(C(=O)CO)C[C@@H]3O[C@H]1C[C@H](N)[C@H](O[C@@H]2CCCCO2)[C@H](C)O1 | inactive |  |
| Cc1ccc2ccc3cccc4ccc1c2c34 | inactive |  |
| O=C1CC2(CCCC2)CC(=O)N1CCNCC1COc2ccccc2O1 (stereo not given) | inactive |  |
| O=C1c2ccccc2C(=O)c2c(O)ccc(O)c21 | inactive |  |
| O=C(C(=O)c1ccco1)c1ccco1 | inactive |  |
| CC(C)(C(=O)O)c1ccc(C(O)CCCN2CCC(C(O)(c3ccccc3)c3ccccc3)CC2)cc1 (stereo not given) | inactive |  |

| SMILES | Potency | viability change, negative = cytotoxic |
| --- | --- | --- |
| CCC(C)CCCC(C)(C)O (stereo not given) | inactive |  |
| CCC(CO)(CO)CO | inactive |  |
| CC(C)=CCC/C(C)=C\C#N | inactive |  |
| CNCCc1ccccn1 | inactive |  |
| Cc1cc(Br)ccc1NC(=O)CCl | inactive |  |
| O=C1c2ccccc2C(=O)C1c1ccc2cc(S(=O)(=O)O)cc(S(=O)(=O)O)c2n1 | inactive |  |
| Cc1c(N(C)C)c(=O)n(-c2ccccc2)n1C | inactive |  |
| S=C1NC=NC2N=CNC12 (stereo not given) | 3.06 µM (active) |  |
| CC(C)c1ccc(C#N)cc1 | inactive |  |
| OC[C@@H](O)[C@H](O)[C@@H](O)[C@@H](O)CO | inactive |  |
| CCCCCCCCCCCBr | inactive |  |
| COc1ccc(OC)c(Cl)c1 | inactive |  |
| C=CC(C)CCCC(C)(C)O (stereo not given) | inactive |  |
| C=CC(=C)CCC=C(C)C | inactive |  |
| CN1CCCCC1CCN1c2ccccc2Sc2ccc(S(C)=O)cc21 (stereo not given) | inactive |  |
| CC1=C(C)C(=O)C(C(CCCCCC(=O)O)c2ccccc2)=C(C)C1=O (stereo not given) | inactive |  |
| CCN(CC)CCOC(=O)C(c1ccccc1)c1ccccc1 | inactive |  |
| CC1=CCCC(C)(C)C12CCC(C)O2 (stereo not given) | inactive |  |
| Cc1cccc(N(C)C)c1 | inactive |  |
| COc1ccc(CCN(C)CCCN2CCc3cc(OC)c(OC)cc3CC2=O)cc1OC | inactive |  |
